Structures are written as SMILES. Potency and affinity values are given separately. Values without a mark were called inactive.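 The calls were made as follows: active = toxic compound whose fitted half-effect dose of signal loss is at most twice its top tested dose; inconclusive = flat fit losing 30 to 70% signal, or poor fit; inactive = the rest.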

This assay can be described thus: cytotoxicity in HeLa cells, dose response, cytotoxicity control, cell-based, plate reader, dry powder (AID 651946). The conditions noted are these: HeLa viability, ATP luminescence (CellTiter-Glo), 48 h; series mostly up to 26 µM; activity change, negative = cytotoxicity: at the top concentration.
Regarding `Clc1ccc(-c2nnc(SCc3ccccc3)o2)cc1`, the “activity change, negative = cytotoxicity” value is 9.97%.

In the case of `COc1ccc(CSc2nnc(-c3ccccc3)o2)cc1`, the “activity change, negative = cytotoxicity” value was -12.5%.

With `c1ccc(CSc2nnc(-c3ccccc3)o2)cc1`, the “activity change, negative = cytotoxicity” value was -8.64%.

The values are drawn from PubChem BioAssay AID651946 (Broad Institute, 2012).
